Read-out in test [1]: Vascular cell adhesion molecule 1 (VCAM1), VCAM1 (gene 7412)
In words: BSK_IMphg_VCAM1: BioMAP Diversity Plus: IMphg Assay for Vascular cell adhesion molecule 1 (VCAM1) Biomarker Activity (AID 2284286). Particulars: primary human endothelial cells with macrophages. The method, boiled down:
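Human venular endothelial cells co-cultured with macrophages; VCAM-1 quantified by ELISA 24 h after dosing, fitted in the positive direction against DMSO. Cytotoxicity was checked in parallel cultures by SRB total-protein staining (0.1% SRB after 10% TCA fixation, 560 nm).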

Read-out in a further test: CD40, CD40 (gene 958)
The experiment in a line: BSK_IMphg_CD40: BioMAP Diversity Plus: IMphg Assay for CD40 Biomarker Activity (AID 2284288). Particulars: primary human endothelial cells with macrophages. The method, boiled down: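 Venular endothelial cells co-cultured with macrophages (human primary), CD40 measured by ELISA 24 h after dosing. Positive-direction fit vs DMSO baseline; cytotoxicity tracked by SRB total-protein staining in parallel cultures.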

Read-out in test [2]: E-selectin (Homo sapiens) (UniProt P16581)
The experiment in a line: BSK_IMphg_ESelectin: BioMAP Diversity Plus: IMphg Assay for Eselectin Biomarker Activity (AID 2284291). Particulars: primary human endothelial cells with macrophages. The procedure, abridged: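 Human venular endothelial cell–macrophage co-culture, E-selectin measured by ELISA 24 h after chemical dosing. Signal fitted in the positive direction against DMSO as negative control and baseline.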

Test [3] in a line: BSK_IMphg_SRB: Viability Assessment in the BioMAP Diversity Plus: IMphg Assay (AID 2284292).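 Further: measured one day after compound addition.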 Particulars: primary human endothelial cells with macrophages. The method, boiled down:
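Human venular endothelial cells with macrophages, 24 h after chemical dosing; total protein by 0.1% SRB staining after 10% TCA fixation, read at 560 nm. Positive-direction fitting versus DMSO baseline.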

Read-out in test [4]: Macrophage colony-stimulating factor (MCSF), CSF1 (gene 1435)
The experiment in a line: BSK_IMphg_MCSF: BioMAP Diversity Plus: IMphg Assay for Macrophage colony-stimulating factor (MCSF) Biomarker Activity (AID 2284293). Particulars: primary human endothelial cells with macrophages. The method, boiled down:
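Co-culture of human venular endothelial cells and macrophages, 24 hours of chemical exposure. M-CSF quantified by ELISA, with parallel SRB total-protein staining for cytotoxicity; activity fitted relative to DMSO.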

Read-out in test [5]: Interleukin-10 (IL10), IL10 (gene 3586)
In words: BSK_IMphg_IL10: BioMAP Diversity Plus: IMphg Assay for Interleukin-10 (IL10) Biomarker Activity (AID 2284294). As to conditions: primary human endothelial cells with macrophages. The procedure, abridged:
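Human venular endothelial cells cocultured with macrophages, dosed 24 h; IL-10 measured by ELISA, activity relative to DMSO. Cytotoxicity assessed in parallel cultures by sulforhodamine B total-protein staining.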

Test [6] is described as follows: BSK_IMphg_SRB.Mphg: Macrophage Viability Assessment in the BioMAP Diversity Plus: IMphg Assay (AID 2284295). As to conditions: primary human endothelial cells with macrophages. The procedure, abridged: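 Venular endothelial cells co-cultured with macrophages, read 24 h after dosing. Total protein measured by 0.1% SRB staining after 10% TCA fixation, absorbance at 560 nm. Fitted in positive direction against DMSO baseline.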

In the next test the test system is TTR (gene 7276). The experiment in a line: CCTE_GLTED_hTTR_0.5uM: CCTE's human Transthyretin (hTTR) Inhibition Assay, with 0.5uM TTR, Great Lakes Toxicology and Ecology Division (GLTED) Lab (AID 2284320). The method, boiled down: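 Cell-free displacement assay in which human TTR at 0.5 uM was incubated with test chemical for 2 h. Displacement of the ANSA probe was read by fluorescence at 380 nm excitation/475 nm emission. Loss of signal was fitted in the positive direction versus DMSO.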

Test [7] can be described thus: CCTE_Padilla_ZF_Score.Craniofacial: CCTE's 144 Hour Post-fertilization zebrafish Assay Score for Craniofacial Malformation, Padilla Lab (AID 2284405). The procedure, abridged: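 Wild-type zebrafish embryos (with chorions), one per well in 10% Hanks', were dosed at 6–8 hpf in sealed plates and kept at 26C. They were rinsed at 5 dpf. At 6 dpf two blinded assessors scored craniofacial malformations by brightfield stereomicroscopy.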

Test [8] can be described thus: CCTE_Padilla_ZF_Score.Edema: CCTE's 144 Hour Post-fertilization zebrafish Assay Score for Edema Malformation, Padilla Lab (AID 2284406). The procedure, abridged: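 Wild-type zebrafish embryos, one per well in Hanks' solution, dosed at 6-8 hpf, sealed and reared at 26C on a 14:10 h cycle; rinsed on 5 dpf. At 6 dpf, blinded assessors scored edema by stereomicroscopy.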

Test [9] can be described thus: CCTE_Padilla_ZF_Score.Spine: CCTE's 144 Hour Post-fertilization zebrafish Assay Score for Spine Malformation, Padilla Lab (AID 2284407). The method, boiled down:
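Wild-type zebrafish embryos, one per well in Hanks' solution, dosed at 6–8 hpf in sealed plates at 26C, 14:10 h light:dark; rinsed at 5 dpf. Two blinded assessors scored spinal defects by stereomicroscopy at 6 dpf; fitted versus DMSO.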

Test [10] can be described thus: CCTE_Padilla_ZF_Score.Swim_bladder: CCTE's 144 Hour Post-fertilization zebrafish Assay Score for Swim Bladder Malformation, Padilla Lab (AID 2284408). The method, boiled down:
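Wild-type zebrafish embryos, one per well in 10% Hanks', dosed at 6–8 hpf, sealed, reared at 26C and rinsed at 5 dpf. Blinded assessors scored uninflated swim bladder by stereomicroscopy at 6 dpf, relative to DMSO.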

The nature of test [11]: CCTE_Padilla_ZF_Score.Position: CCTE's 144 Hour Post-fertilization zebrafish Assay Score for Position, Padilla Lab (AID 2284409). The method, boiled down:
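Wild-type zebrafish embryos (with chorions) exposed singly from 6–8 hpf in sealed wells of Hanks' solution at 26C, rinsed at 5 dpf. At 6 dpf, blinded assessors scored abnormal water-column position by brightfield stereomicroscopy, relative to DMSO.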

A short description of test [12]: CCTE_Padilla_ZF_Score.Living: CCTE's 144 Hour Post-fertilization zebrafish Assay Score for Viability, Padilla Lab (AID 2284410).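 Further: larval death at 6 dpf judged by absent heartbeat or coagulation.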 The procedure, abridged:
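Wild-type zebrafish embryos were exposed singly from 6–8 hpf in sealed wells of Hanks' solution at 26C, then rinsed at 5 dpf. At 6 dpf, blinded assessors scored mortality (no heartbeat or coagulation) by stereomicroscopy, fitted against DMSO.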

Test [13] is described as follows: CCTE_Padilla_ZF_Score.General: CCTE's 144 Hour Post-fertilization zebrafish Assay Score for General Malformation, Padilla Lab (AID 2284411). The procedure, abridged: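 Wild-type zebrafish embryos were plated singly at 6-8 hpf in 10% Hanks' and exposed in sealed wells at 26C until rinsed on 5 dpf. At 6 dpf two blinded assessors scored mortality, hatching and malformations by stereomicroscopy; gain-of-signal versus DMSO.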

The nature of test [14]: CCTE_Padilla_ZF_Score.Tail: CCTE's 144 Hour Post-fertilization zebrafish Assay Score for Tail Malformation, Padilla Lab (AID 2284414). The method, boiled down:
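Wild-type zebrafish embryos, one per well in 200 uL 10% Hanks', dosed at 6-8 hpf, sealed, and kept at 26 C on a 14:10 h light cycle. Chemical was rinsed out at 5 dpf. Blinded brightfield scoring of tail defects followed at 6 dpf.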

Test [15] is described as follows: CCTE_Padilla_ZF_Score.Blood_pooling: CCTE's 144 Hour Post-fertilization zebrafish Assay Score for Blood Pooling, Padilla Lab (AID 2284415). The procedure, abridged:
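Wild-type outbred zebrafish embryos, one per well in 10% Hanks', exposed from 6–8 hpf in sealed plates at 26C on 14:10 h light:dark, rinsed at 5 dpf. Blinded stereomicroscope scoring of blood pooling at 6 dpf; gain-of-signal versus DMSO.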

A short description of test [16]: CCTE_Padilla_ZF_Score.Any: CCTE's 144 Hour Post-fertilization zebrafish Assay Score for Any Mortality or Malformation, Padilla Lab (AID 2284416). The method, boiled down: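 Wild-type zebrafish embryos with chorions, one per well in 10% Hanks' from 6–8 hpf, dosed in sealed plates at 26 C, 14:10 h light:dark; rinsed at 5 dpf; blinded scoring at 6 dpf for death or malformation, versus DMSO.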

The target of test [17] is D(1A) dopamine receptor (Homo sapiens) (UniProt P21728). In words: NVS_GPCR_hDRD1: NovaScreen (NVS) G Protein-Coupled Receptor Assay for human Dopamine Receptor D1 (DRD1) (AID 2283269; active means hit-call score of the fitted dose curve at least 0.9, where 1 is the maximum). The method, boiled down: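 Cell-free competition with radioligand, filter-trapped and scintillation-counted 1 h post-dose, using HEK293-derived human D1 preparation. Duplicate single-point testing at 25 uM first, then concentration series for actives; DMSO served as baseline, loss-of-signal scored.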

Test [18] is described as follows: UKN5_HCS_SBAD2_cell_viability: Viability Assessment in the University of Konstanz (UKN) Leist Lab Neurite Outgrowth Assay in human iPSC-derived immature Dorsal Root Ganglia Neurons (UKN5) (AID 2284056). The method, boiled down: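 iPSC-derived immature peripheral neurons (SBAD2) seeded on Matrigel with CHIR99021, SU5402 and DAPT, dosed 1 h later for 24 h. Viability from Hoechst H-33342 and calcein-AM live staining, high-content imaging; bidirectional fit versus DMSO.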

Several values for one entry are separate records, joined by “and”; a condition that tells them apart may be missing. Equal entries are not always repeated. Records with an inconclusive call do not appear. Activity calls are given as the source filed them. How the source made its calls, unless noted: active means hit-call score of the fitted dose curve at least 0.9, where 1 is the maximum; inactive means score below 0.9.

Sequence of E-selectin (Homo sapiens) (P16581 whole entry, looked up): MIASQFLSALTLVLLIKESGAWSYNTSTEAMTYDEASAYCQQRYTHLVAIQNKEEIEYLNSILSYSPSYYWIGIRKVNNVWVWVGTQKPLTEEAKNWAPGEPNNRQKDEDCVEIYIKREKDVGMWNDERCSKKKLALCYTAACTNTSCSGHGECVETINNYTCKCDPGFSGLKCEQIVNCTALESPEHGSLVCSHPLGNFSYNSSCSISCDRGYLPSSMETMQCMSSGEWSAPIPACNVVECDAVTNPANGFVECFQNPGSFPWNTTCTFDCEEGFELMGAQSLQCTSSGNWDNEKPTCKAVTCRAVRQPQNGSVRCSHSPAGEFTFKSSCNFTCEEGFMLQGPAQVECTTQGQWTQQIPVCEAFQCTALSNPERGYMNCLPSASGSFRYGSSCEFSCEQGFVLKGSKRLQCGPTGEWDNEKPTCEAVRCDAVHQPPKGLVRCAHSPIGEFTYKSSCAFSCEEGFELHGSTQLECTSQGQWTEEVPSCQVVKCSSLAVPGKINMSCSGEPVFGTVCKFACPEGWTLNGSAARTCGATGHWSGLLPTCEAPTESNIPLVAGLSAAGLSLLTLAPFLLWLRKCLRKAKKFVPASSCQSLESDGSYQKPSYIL
Sequence of D(1A) dopamine receptor (Homo sapiens) (P21728 whole entry, looked up): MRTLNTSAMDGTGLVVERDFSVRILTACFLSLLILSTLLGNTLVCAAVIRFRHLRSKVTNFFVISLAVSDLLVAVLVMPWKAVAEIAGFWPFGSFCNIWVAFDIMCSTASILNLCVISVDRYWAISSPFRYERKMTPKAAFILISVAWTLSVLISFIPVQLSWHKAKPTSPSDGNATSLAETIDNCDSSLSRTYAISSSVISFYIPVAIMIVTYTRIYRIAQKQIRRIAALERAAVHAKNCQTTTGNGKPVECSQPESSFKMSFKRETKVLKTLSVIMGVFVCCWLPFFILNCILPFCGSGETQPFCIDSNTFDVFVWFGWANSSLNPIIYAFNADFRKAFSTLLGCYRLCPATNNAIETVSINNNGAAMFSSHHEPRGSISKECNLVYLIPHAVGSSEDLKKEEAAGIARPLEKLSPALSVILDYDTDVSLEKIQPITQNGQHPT

A word on the AC50: it is the midpoint of the concentration-response curve, whichever way the signal moves. As for `OC(C(F)(F)F)(C(F)(F)F)C(O)(C(F)(F)F)C(F)(F)F`, the AC50 in [1] is 23.6 µM (active) and 22.1 µM (active); with CD40, CD40 (gene 958) it was 23 µM (active) and 21.1 µM (active); in test [2], 22 µM (active) and 30 µM (active); in [3], 34.1 µM (active) and 34.8 µM (active); in [4], 20 µM (active) and 8.19 µM (active); in test [5], 23.6 µM (active) and 21.1 µM (active). Besides, the AC50 in test [6] is 41.5 µM (active) and 37.7 µM (active); in the test on TTR (gene 7276) it was 11000 nM (active); in test [7], 2570 nM (active); in test [8], 2660 nM (active); in test [10] it was 2660 nM (active); in test [12] it was 11800 nM (active). The AC50 is 1180 nM (active) in test [13] and 2210 nM (active) in test [16]. For the same compound, the compound was called inactive in [9], in [11], in test [14] and in test [15].

As to `CC(=[OH+])/C=C(/C)[O-].CC(=[OH+])/C=C(/C)[O-].CC(=[OH+])/C=C(/C)[O-].[Fe]`, in [17], the result was inactive.

As for `CNCCC(Oc1ccc(C(F)(F)F)cc1)c1ccccc1` (stereo not given), in test [18], the AC50 was 18800 nM (active).

The values are drawn from PubChem BioAssay (EPA / NIEHS).
